This passage reports Potency results from PubChem BioAssay (NCATS).

Records with an inconclusive call do not appear. The source made the active and inactive calls. Calls come from the whole dose curve; as a rule, active = well fitted cell-killing curve with a large enough effect; inconclusive = small, poorly fitted or top-dose-only effect, or effect the other way; inactive = no such curve, though single readings can be large or run the other way. Residues, ends and D or L forms follow the SMILES beside them. *: point of attachment. Cbz = O=C(OCc1ccccc1)*
Potency is the fitted concentration of half-maximal effect.

This experiment can be described thus: Quantitative High-Throughput drug screen in 47 multiple myeloma cell lines against the NCATS MIPE library collection: H1112_PLB cell viability assay (AID 1918967; note: nearly all actives have a fitted effect of over 30% in size). The settings on record: H1112 myeloma cells viability, ATP luminescence, 48 h; series mostly up to 45.8 µM. An excerpt: PI: Beverly A. Mock Ph.D.
Laboratory of Cancer Biology and Genetics,
Center for Cancer Research, National Cancer Institute,
National Institute of Health, Bethesda, Maryland
Drug resistance and disease progression are common in multiple myeloma (MM) patients, underscoring the need for new therapeutic combinations. […] We hypothesized that effective combinations would reduce MYC expression and enhance p16 activity. […] These preclinical data identify potentially useful drug combinations for evaluation in drug-resistant MM and reveal potential mechanisms of combined drug sensitivity.
Described herein is the primary MIPE qHTS used to cherrypick compounds. Validated compounds were then further tested for potential synergistic activiy.
[1] Peat TJ, Gaikwad SM, Dubois W, Gyabaah-Kessie N, Zhang S, Gorjifard S, Phyo Z, Andres M, Hughitt VK, Simpson RM, Miller MA, Girvin AT, Taylor A, Williams D, D'Antonio N, Zhang Y, Rajagopalan A, Flietner E, Wilson K, Zhang X, Shinn P, Klumpp-Thomas C, McKnight C, Itkin Z, Chen L, Kazandijian D, Zhang J, Michalowski AM, Simmons JK, Keats J, Thomas CJ, Mock BA. Drug combinations identified by high-throughput screening promote cell cycle transition and upregulate Smad pathways in myeloma. Cancer Lett. 2023 Aug 1;568:216284. doi: 10.1016/j.canlet.2023.216284. Epub 2023 Jun 24. PMID: 37356470; PMCID: PMC10408729.
SEQUENCE No. (e.g., 1, 2, 3, etc.); […] (e.g., Cells, Incubation, Reagent, etc.); VALUE and DESCRIPTION.
1; Cells; 5 uL; white, solid bottom 1536-well Greiner assay plate.
2; Compounds; 23 nL; Kalypsis pin tool (Wako USA) equipped with a 1536-well pin head to transfer to the assay plates.
3; Incubation; 48 hours; 37C incubation.
4; Reagent;5uL; CellTiter Glo (Promega).
5; Detector; 425V; Luminescence; Viewlux PerkinElmer.
NOTES (numbers refer to Sequence numbers above)
1. The cell-based screening methods employed in this study were like those previously published. Briefly, the corresponding myeloma cell lines were screened in 1,536-well plates with 500 cells, 5-uL per well for inhibition of cell viability (assessed by measuring ATP levels with CellTiterGlo).
2. NCATS MIPE 4.0 library of approved and investigational drugs were added using the Kalypsis pin tool. Wells treated with DMSO only for 100% viability and media only wells for 0% viability were used as controls.
3. The assay plates were covered and incubated for 48 hours in a 37C, 5% CO2 incubator with controlled humidity.
4. After 48 hours, CellTilter-GloTM luminescent substrate mix (Promega) reagent was added to the assay plate and plates we incubated for 5 min at room temperature.
5. Signal was measured as median relative luminescence units on a ViewLux (PerkinElmer) multiplate reader.
[1] Heske CM, Davis MI, Baumgart JT, Wilson K, Gormally MV, Chen L, Zhang X, Ceribelli M, Duveau DY, Guha R, Ferrer M, Arnaldez FI, Ji J, Tran HL, Zhang Y, Mendoza A, Helman LJ, Thomas CJ. Matrix Screen Identifies Synergistic Combination of PARP Inhibitors and Nicotinamide Phosphoribosyltransferase (NAMPT) Inhibitors in Ewing Sarcoma. Clin Cancer Res. 2017 Dec 1;23(23):7301-7311. doi: 10.1158/1078-0432.CCR-17-1121. Epub 2017 Sep 12. PMID: 28899971; PMCID: PMC6636827.
As to `O=C(Nc1cccc(Nc2ncc(Br)c(NCCc3cnc[nH]3)n2)c1)N1CCCC1`, the Potency is 9.35 µM (active).
On to `CC(=O)N[C@H]1[C@@H]([C@H](O)[C@H](O)CO)OC(C(=O)O)=C[C@@H]1N=C(N)N`, for which the Potency entry is “inactive”.
Then `C=C[C@@H]1CN2CCC1C[C@H]2[C@H](O)c1ccnc2ccc(OC)cc12` (stereo not given in full), with “inactive”.
As for `CC(C)(C)c1nc2c3cc[nH]c(=O)c3c3cc(F)ccc3c2[nH]1`, the Potency was 1.18 µM (active).
The value for `C[C@@H](Oc1ccc2[nH]nc(C=Cc3cnn(CCO)c3)c2c1)c1c(Cl)cncc1Cl` was 6.62 µM (active); that for `CN1CCCN(C(=O)c2cccc(-c3ccc(C=C4C(=O)Nc5ccc(Cl)cc54)o3)c2)CC1` was 26.4 µM (active); that for `NC(=O)N1CCC(CC(=O)N2CCC([C@H]3c4ncc(Br)cc4CCc4cc(Cl)cc(Br)c43)CC2)CC1` was 10.5 µM (active).
The value for `CC(C)C[C@@H](C=O)NC(=O)[C@H](CC(C)C)NC(=O)[C@H](CC(C)C)NC(=O)OCc1ccccc1` (Cbz-Leu-Leu-Leu-aldehyde) was 0.264 µM (active); that for `O=[N+]([O-])c1cn2c(n1)OC[C@@H](OCc1ccc(OC(F)(F)F)cc1)C2` was “inactive”.
Then `C#C[C@]1(O)CC[C@@H]2[C@@H]3CCc4cc(O)ccc4[C@H]3CC[C@@]21C`, with 18.7 µM (active).
Turning to `c1ccc2c(Oc3nc(Nc4ccc(N5CCOCC5)cc4)c4ncn(C5CCCCC5)c4n3)cccc2c1`, the Potency result is “inactive”.
Then `Cc1ccc([N+](=O)[O-])cc1S(=O)(=O)N(C)N=Cc1cnc2ccc(Br)cn12`, with 0.0132 µM (active); and `Cc1cnn(C)c1C(=O)Nc1cc(Nc2ccc3c(C=Cc4ccccn4)n[nH]c3c2)ccc1F`, with 8.33 µM (active).
`CC(=O)O[C@H]1C[C@@H]2CC[C@H]3[C@H]4C[C@H]([N+]5(C)CCCCC5)[C@@H](OC(C)=O)[C@@]4(C)CC[C@@H]3[C@@]2(C)C[C@H]1N1CCCCC1`: the Potency result is “inactive”.
Then `CC(C)c1cc(C(C)C)c(CC(=O)NS(=O)(=O)Oc2c(C(C)C)cccc2C(C)C)c(C(C)C)c1`, with “inactive”; and `COc1cccc2c1C(=O)c1c(O)c3c(c(O)c1C2=O)C[C@@](O)(C(=O)CO)C[C@H]3O[C@H]1C[C@H](N)[C@H](O)[C@H](C)O1`, with 0.372 µM (active).
Then `Cc1ccccc1C(=O)Nc1ccc(C(=O)N2CCCC(O)c3cc(Cl)ccc32)c(C)c1` (stereo not given), with “inactive”.
The value for `O=C1CSC(=O)N1C(CCc1ccncc1)COc1ccc(-c2cccc([N+](=O)[O-])c2)cc1` (stereo not given) was 7.43 µM (active); that for `COc1cc(OC)c(C=CS(=O)(=O)Cc2ccc(OC)c(NCC(=O)O)c2)c(OC)c1` was 0.418 µM (active).
On to `N#Cc1ccc(COC[C@H]2O[C@@H](n3c(NCc4ccc(Cl)c(Cl)c4)nc4c(N)ncnc43)[C@@H](O)[C@@H]2O)cc1`, for which the Potency is 7.43 µM (active).
Then `C=CCNc1c(O)cc2c(O)c1C[C@@H](C)C[C@H](OC)[C@@H](O)[C@@H](C)C=C(C)[C@H](OC(N)=O)[C@@H](OC)C=CC=C(C)C(=O)N2`, with 1.05 µM (active); and `O=C(c1ccc(F)cc1)N1CCC[C@H](c2nc(-c3ccc(F)cc3)no2)C1`, with “inactive”; and `Nc1ccn(C2CO[C@H](CO)O2)c(=O)n1` (stereo not given in full), with “inactive”.
The value for `CC(C)N1[N]C(=C2C=c3cc(O)ccc3=N2)c2c(N)ncnc21` was 4.18 µM (active); that for `COc1cc2c(cc1OC)[C@@H]1C(=O)c3ccc4c(c3O[C@@H]1CO2)C=CC(C)(C)O4` was 0.0296 µM (active).
Then `CCOC(=O)N1CCN([N+]([O-])=NOc2ccc([N+](=O)[O-])cc2[N+](=O)[O-])CC1`, with 1.18 µM (active); and `Cn1c(Nc2ccc(C(F)(F)F)cc2)nc2cc(Oc3ccnc(-c4ncc(C(F)(F)F)[nH]4)c3)ccc21`, with 8.33 µM (active); and `COc1cc(N2CCC(C(N)=O)CC2)ccc1Nc1nc(N)c(Cl)c(Nc2ccccc2S(=O)(=O)C(C)C)n1`, with 0.148 µM (active).
Turning to `NC(=O)c1cccc(-c2cccc(OC(=O)NC3CCCCC3)c2)c1`, the Potency result was “inactive”.
For `CC[C@H]1OC(=O)[C@H](C)[C@@H](O[C@H]2C[C@@](C)(OC)[C@@H](O)[C@H](C)O2)[C@H](C)[C@@H](O[C@@H]2O[C@H](C)C[C@H](N(C)C)[C@@H]2O)[C@](C)(OC)C[C@@H](C)C(=O)[C@H](C)[C@@H](O)[C@]1(C)O`, the Potency entry was “inactive”.
The value for `O=C(Nc1nnc(-c2ccco2)o1)c1cc(-c2ccccc2)nc2ccccc12` was 18.7 µM (active); that for `O=C1c2cccc(O)c2C(=O)c2c(O)cc(CO)cc21` was “inactive”.
On to `C=C1C[C@@]2(O)O[C@@]3(C[C@H]2C(C)C)[C@H](C)CC[C@H]13`, for which the Potency entry was “inactive”.
The value for `Nc1ccc(C(=O)Nc2cccc(-c3nc(N4CCOCC4)c4oc5ncccc5c4n3)c2)cn1` was 4.18 µM (active); that for `C=CC(=O)Nc1cccc(Nc2nc(NC3CCC(N(C)C)CC3)nc3c2ncn3C(C)C)c1` (stereo not given) was 0.0418 µM (active); that for `O=C1NCCc2[nH]c(-c3ccncc3)cc21` was 4.18 µM (active).
The value for `O=C1NC(=O)C(=Cc2ccc3nccc(-c4ccncc4)c3c2)S1` was 1.05 µM (active); that for `Nc1nc(N)c2nc(-c3cccc(O)c3)c(-c3cccc(O)c3)nc2n1` was 7.43 µM (active); that for `CC(C(C)N1CC(=O)NC(=O)C1)N1CC(=O)NC(=O)C1` (stereo not given) was “inactive”.
Regarding `O=C(O)[C@H](CC(=O)N1C[C@@H]2CCCC[C@H]2C1)Cc1ccccc1`, the Potency entry was “inactive”.
